Data as given in PubChem BioAssay (Tox21).
Records with an inconclusive call do not appear. Calls of active or inactive are those of the source. Unless noted, calls come from the whole dose curve.

Experiments:
[1] = molecular target: Thyrotropin receptor (Homo sapiens) (UniProt P16473); assay: qHTS assay to identify small molecule agonists of the thyroid stimulating hormone receptor (TSHR) signaling pathway (AID 1224843); note: nearly all actives have a fitted effect of over 45% in size
In short: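 HEK293/TSHR, 800 cells/well; cpd 30 min RT; add cAMP-d2 + anti-cAMP-cryptate, 1 h RT; fluorescence read on plate reader. 15-pt titration, n=3.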

[2] = qHTS assay to identify small molecule agonists of the hypoxia (HIF-1) signaling pathway - cell viability counter screen (AID 1224844); note: nearly all actives have a fitted effect of over 50% in size
In short: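 Cytotoxicity measured by CellTiter-Glo ATP luminescence in the wells also read for beta-lactamase signal. Cells were HRE-bla ME-180 (2,000/well, 0.5% dialyzed FBS), exposed to compounds for 17 h at 37C.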

[3] = qHTS assay to identify small molecule agonists of H2AX (AID 1224845; active = well fitted activation curve with a large enough effect in the signal ratio in the repeat runs, not every such curve was filed as active; the % refers to the signal ratio)
In short: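 Wild-type CHO-K1 cells, plated overnight, exposed 3hr at 37C to 15 concentrations (0.76% DMSO final). Lysed, then HTRF anti-pH2AX (S139) cryptate and anti-H2AX-d2 antibodies, 24 hr room temperature; 665/620 nm emission read.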

[4] = qHTS assay to identify small molecule agonists of the hypoxia (HIF-1) signaling pathway (AID 1224846; active = well fitted activation curve with a large enough effect in the signal ratio in the repeat runs, not every such curve was filed as active; the % refers to the signal ratio)
In short: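 Compounds added to ME-180 cells carrying hypoxia-response-element beta-lactamase reporter (0.5% dialyzed FBS, 5 h preplating), 17 h at 37C; agonist activity detected by CCF4-AM B/G FRET read-out.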

[5] = qHTS assay to identify small molecule agonists of H2AX - cell viability counter screen (AID 1224847); note: top concentration of the series differs between compounds; nearly all actives have a fitted effect of over 30% in size
In short: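 Viability of CHO-K1 (wild type) cells after 3 hr compound exposure was measured by CellTiter-Glo luminescence.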

[6] = qHTS assay to identify small molecule antagonists of the estrogen related receptor (ERR) signaling pathway from Tox21 library (AID 1224848; active = well fitted curve in the direction sought with a large enough effect in the repeat runs; an effect the other way counts as inactive or inconclusive; note: nearly all actives have a fitted effect of over 50% in size)
In short: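 Compounds dissolved in DMSO are pin-transferred onto ERR reporter cells (2,000 per well) that have settled for 6 h at 37 C. Plates then incubate 18 h at 37 C before ONE-Glo luciferase reagent and a luminescence read 30 min later.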

[7] = qHTS assay to identify small molecule agonists of the estrogen related receptor (ERR) signaling pathway from Tox21 library (AID 1224849); details: ERR reporter cell line, ONE-Glo luciferase, 18 h; at 92.4 µM (top of the series) unless noted; note: nearly all actives have a fitted effect of over 15% in size
In short: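 Luminescent agonist read-out (One-Glo, 30-minute room-temperature incubation) following 18-hour compound treatment at 37 C of the ERR cell line, which had been plated 6 hours before dosing.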

[8] = qHTS RealTime-Glo MT Cell Viability Assay in HepG2 cells - 24 hour (AID 1224867; active = well fitted curve in the direction sought with a large enough effect in the repeat runs; an effect the other way counts as inactive or inconclusive; note: nearly all actives have a fitted effect of over 50% in size)
In short: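 Luminescence read-out: viable HepG2 cells reduce a prosubstrate to a NanoLuc substrate, giving a signal proportional to live cell number. Reads taken at 0, 8, 16, 24, 32 and 40 h of compound exposure at 37 C.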

[9] = qHTS RealTime-Glo MT Cell Viability Assay in HEK293 cells - 32 hour (AID 1224868; active = well fitted curve in the direction sought with a large enough effect in the repeat runs; an effect the other way counts as inactive or inconclusive; note: top concentration of the series differs between compounds; nearly all actives have a fitted effect of over 50% in size)
In short: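 Nonlytic real-time viability readout: viable cells convert prosubstrate to NanoLuc substrate, giving luminescence proportional to live cell number. HEK293, 600 cells/well, compound added after 5 h, continuous culture at 37 C.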

[10] = A CellTox Green Cytotoxicity Assay to monitor cytotoxicity in HEK293 cells - 0 hour (AID 1224869; active = well fitted curve in the direction sought with a large enough effect in the repeat runs; an effect the other way counts as inactive or inconclusive; note: nearly all actives have a fitted effect of over 50% in size)
In short: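 Fluorescence from a DNA-binding dye excluded by viable cells was measured repeatedly in the same HEK293 wells (600 cells/well) during continuous compound exposure at 37 C. Each assay gives one read point: 0, 8, 16, 24, 32 or 40 h.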
% is set by controls: 0 for no effect and ±100 for the full control effect.

Chain of Thyrotropin receptor (Homo sapiens) (P16473 whole entry, looked up): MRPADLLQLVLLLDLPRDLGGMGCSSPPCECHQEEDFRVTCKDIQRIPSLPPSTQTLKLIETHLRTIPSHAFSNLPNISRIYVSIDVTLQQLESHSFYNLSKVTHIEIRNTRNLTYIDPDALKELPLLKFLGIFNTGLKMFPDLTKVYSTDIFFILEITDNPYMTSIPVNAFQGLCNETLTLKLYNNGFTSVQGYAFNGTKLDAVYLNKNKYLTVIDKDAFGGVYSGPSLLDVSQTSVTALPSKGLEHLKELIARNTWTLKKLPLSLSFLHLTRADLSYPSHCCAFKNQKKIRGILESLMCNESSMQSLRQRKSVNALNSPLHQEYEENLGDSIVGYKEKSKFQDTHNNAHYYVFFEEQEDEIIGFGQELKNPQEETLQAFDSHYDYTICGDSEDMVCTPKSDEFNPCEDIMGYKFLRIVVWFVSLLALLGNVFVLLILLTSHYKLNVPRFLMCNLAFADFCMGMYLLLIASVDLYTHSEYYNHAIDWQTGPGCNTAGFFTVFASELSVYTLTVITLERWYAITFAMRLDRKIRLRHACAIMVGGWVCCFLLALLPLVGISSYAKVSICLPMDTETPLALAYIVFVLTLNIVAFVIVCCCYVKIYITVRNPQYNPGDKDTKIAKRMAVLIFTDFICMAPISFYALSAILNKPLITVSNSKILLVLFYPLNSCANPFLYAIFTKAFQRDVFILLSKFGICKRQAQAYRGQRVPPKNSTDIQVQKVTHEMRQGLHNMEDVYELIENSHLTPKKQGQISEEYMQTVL

CN1CC(=O)NC1=N
inactive: Potency [1] | Potency [2] | outcome [3] | outcome [4] | Potency [5] | Potency [6] | activity change, positive = activation [7] 4.02% [at 42.5 µM] | Potency [8] | Potency [9] | Potency [10]

Cc1cccn2c(=O)c(-c3nnn[nH]3)cnc12
inactive: Potency [1] | activity change, negative = cytotoxicity [2] -2.16% [at 15.8 µM] | outcome [3] | activation [4] -0.179% [at 15.8 µM] | Potency [5] | activity, negative = inhibition [6] 7.1% [at 19 µM] | activity change, positive = activation [7] 4.72% [at 19 µM] | activity change, negative = cytotoxicity [8] -2.42% [at 15.8 µM] | activity change, negative = cytotoxic [9] -0.452% [at 15.8 µM] | cytotoxicity [10] 3.94% [at 15.8 µM]

N[C@H]1CN(c2c(F)cc3c(=O)c(C(=O)O)cn(C4C[C@H]4F)c3c2Cl)CC12CC2 (stereo partly specified)
inactive: Potency [1] | Potency [2] | outcome [3] | outcome [4] | Potency [5] | Potency [6] | activity change, positive = activation [7] 5.03% [at 42.5 µM] | Potency [8] | Potency [9] | Potency [10]

CC(C)CNCC(C)C
inactive: Potency [1] | Potency [2] | outcome [3] | outcome [4] | Potency [5] | Potency [6] | activity change, positive = activation [7] 1.17% | Potency [8] | Potency [9] | Potency [10]

Cn1cc(S(C)=O)c(=O)c2ccc(F)cc21 (stereo unspecified)
inactive: Potency [1] | Potency [2] | outcome [3] | outcome [4] | Potency [5] | Potency [6] | activity change, positive = activation [7] 0.0404% [at 42.5 µM] | Potency [8] | Potency [9] | Potency [10]

NS(=O)(=O)c1cc(C(=O)NN2C[C@H]3[C@H]4CCC(C4)[C@H]3C2)ccc1Cl
inactive: Potency [1] | Potency [2] | outcome [3] | outcome [4] | Potency [5] | Potency [6] | activity change, positive = activation [7] -1.11% [at 42.5 µM] | Potency [8] | Potency [9] | Potency [10]

CN1N=C(C(N)=O)CCC1=O
inactive: Potency [1] | Potency [2] | outcome [3] | outcome [4] | Potency [5] | Potency [6] | activity change, positive = activation [7] 0.737% [at 42.5 µM] | Potency [8] | Potency [9] | Potency [10]

Cc1cnc(NS(=O)(=O)c2ccc(N)cc2)nc1
inactive: Potency [1] | Potency [2] | outcome [3] | outcome [4] | Potency [5] | Potency [6] | activity change, positive = activation [7] 2.51% [at 42.5 µM] | Potency [8] | Potency [9] | Potency [10]

CC(C)(O)C(=O)c1ccccc1
inactive: Potency [1] | Potency [2] | outcome [3] | outcome [4] | Potency [5] | Potency [6] | activity change, positive = activation [7] 0.982% | Potency [8] | Potency [9] | Potency [10]

Nc1c[n+](N2CCOCC2)no1
inactive: Potency [1] | Potency [2] | outcome [3] | outcome [4] | Potency [5] | Potency [6] | activity change, positive = activation [7] 0.251% [at 42.5 µM] | Potency [8] | Potency [9] | Potency [10]

C1CN(CCOCCN2CCOCC2)CCO1
inactive: Potency [1] | Potency [2] | outcome [3] | outcome [4] | Potency [5] | Potency [6] | activity change, positive = activation [7] -7.8% | Potency [8] | Potency [9] | Potency [10]

N[C@H](C(=O)O)c1ccc(O)cc1
inactive: Potency [1] | activity change, negative = cytotoxicity [2] 4.56% [at 15.8 µM] | outcome [3] | activation [4] 0.0786% [at 15.8 µM] | Potency [5] | activity, negative = inhibition [6] 2.86% [at 19 µM] | activity change, positive = activation [7] 1.6% [at 19 µM] | activity change, negative = cytotoxicity [8] -0.341% [at 15.8 µM] | activity change, negative = cytotoxic [9] 3.67% [at 15.8 µM] | cytotoxicity [10] -2.5% [at 15.8 µM]

CC(=O)Nc1ccc(S(N)(=O)=O)cc1
inactive: Potency [1] | Potency [2] | outcome [3] | outcome [4] | Potency [5] | Potency [6] | activity change, positive = activation [7] 4.26% | Potency [8] | Potency [9] | Potency [10]

O=C[C@H](O)[C@@H](O)[C@H](O)[C@H](O)CO
inactive: Potency [1] | Potency [2] | outcome [3] | outcome [4] | Potency [5] | Potency [6] | activity change, positive = activation [7] 3.09% | Potency [8] | Potency [10]

CCCCCCCCCCCCCCCCC
inactive: Potency [1] | Potency [2] | outcome [3] | outcome [4] | Potency [5] | Potency [6] | activity change, positive = activation [7] -0.135% | Potency [8] | Potency [10]

Cc1sccc1Br
inactive: Potency [1] | Potency [2] | outcome [3] | outcome [4] | Potency [5] | Potency [6] | activity change, positive = activation [7] -1.02% [at 42.5 µM] | Potency [9] | Potency [10]

CC(=O)CC(C)C
inactive: Potency [1] | Potency [2] | outcome [3] | outcome [4] | Potency [5] | Potency [6] | activity change, positive = activation [7] 1.24% | Potency [9] | Potency [10]

CC(C)=CCCC(C)CC(=O)O (stereo unspecified)
inactive: Potency [1] | Potency [2] | outcome [3] | outcome [4] | Potency [5] | Potency [6] | activity change, positive = activation [7] 3.83% | Potency [8] | Potency [10]

O=C1CC2CC1C1CCCC21 (stereo unspecified)
inactive: Potency [1] | Potency [2] | outcome [3] | outcome [4] | Potency [5] | Potency [6] | activity change, positive = activation [7] -0.257% | Potency [9]

C=CCS(=O)(=O)O
inactive: Potency [1] | Potency [2] | outcome [3] | outcome [4] | Potency [5] | Potency [6] | Potency [8] | Potency [9] | Potency [10]

CCC(C)S (stereo unspecified)
inactive: activation [1] -2.63% [at 3.27 µM] | activity change, negative = cytotoxicity [2] 6.65% [at 2.72 µM] | activation (H2AX phosphorylation) [3] -0.0858% [at 5.45 µM] | activation [4] -1.24% [at 2.67 µM] | activity change, negative = cytotoxicity [5] 4.19% [at 5.43 µM] | activity, negative = inhibition [6] 2.44% [at 3.27 µM] | activity change, positive = activation [7] 2.37% [at 3.27 µM] | activity change, negative = cytotoxicity [8] 1.23% [at 2.72 µM] | activity change, negative = cytotoxic [9] 3.1% [at 2.72 µM] | cytotoxicity [10] -0.294% [at 2.72 µM]

N=C(N)c1ccc(OCCCOc2ccc(C(=N)N)cc2)cc1
inactive: Potency [1] | Potency [2] | outcome [3] | outcome [4] | Potency [5] | Potency [6] | Potency [8] | Potency [9] | Potency [10]
